Screens: PubChem BioAssay, National Center for Advancing Translational Sciences (NCATS)
The list is not random: actives were taken first. Their share in the collection is about 2.8%.
LDHA inh: blocks human lactate dehydrogenase A. P00338. actives 0.15% (n = 480,000). purified LDHA, NADH/diaphorase-resazurin fluorescence; hits give low values. activity change, % (values are at about 110 or 230 µM). AID 1347041; in the data active means activity change below about -30%; inconclusive means mostly about -25% to -30%
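LDH5 2 nM; NADH 0.06 mM, pyruvate 0.2 mM; 200 mM Tris pH 7.4, EDTA, Tween-20; 5 min RT. Detection: diaphorase 0.133 mg/mL + resazurin 37 µM, fluorescence ex540/em590 at 0 and 20 min; normalized to enzyme-free and DMSO wells.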
PI4K2A block: blocks human PI4K2A kinase activity. activity change, negative = inhibition, % at 76.9 µM. purified PI4K2A, ADP-Glo luminescence, 1 h; hits give low values. Q9BTU6. actives 0.13% (n = 420,000). AID 1346378; in the data active means activity change below about -50%; inconclusive means mostly about -30% to -49%
Target sequence (Q9BTU6 whole entry, looked up): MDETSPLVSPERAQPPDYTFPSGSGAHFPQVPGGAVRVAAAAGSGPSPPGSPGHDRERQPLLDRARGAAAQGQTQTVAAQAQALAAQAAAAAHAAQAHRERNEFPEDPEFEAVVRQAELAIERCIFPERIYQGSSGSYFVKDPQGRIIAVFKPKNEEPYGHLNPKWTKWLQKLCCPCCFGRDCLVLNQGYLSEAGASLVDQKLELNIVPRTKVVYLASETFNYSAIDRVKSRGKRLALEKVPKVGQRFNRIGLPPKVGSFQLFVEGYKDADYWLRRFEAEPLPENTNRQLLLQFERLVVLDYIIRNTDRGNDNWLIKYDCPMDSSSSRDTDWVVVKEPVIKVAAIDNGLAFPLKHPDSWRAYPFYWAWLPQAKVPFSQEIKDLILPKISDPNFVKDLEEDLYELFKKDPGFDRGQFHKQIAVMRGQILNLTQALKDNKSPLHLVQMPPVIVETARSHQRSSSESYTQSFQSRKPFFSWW
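PI4K2A activity was measured by ADP-Glo luminescence: enzyme (4 ug/mL stock) and phosphatidylinositol (1.2 mM stock) in Tris pH 7.5/MgCl2/EGTA/Triton X-100 buffer were reacted with ATP (300 microM stock) for one hour at ambient temperature.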
RGS4 inhibitor: blocks human RGS4-accelerated GTP hydrolysis; P49798; Transcreener GDP fluorescence polarization, RGS4-accelerated GTP hydrolysis; Potency, µM (highest dose often 114 µM), most hits filed as inhibitors; actives 0.039% (n = 390,000); AID 504845; active means well fitted inhibition curve with a large enough effect; inconclusive means small, poorly fitted or top-dose-only effect; inactive means no such curve, though single readings can be large or run the other way; further: nearly all actives have a fitted effect of over 75% in size
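MLSMR compounds (23 nl, pin-transferred) preincubated 10 min at room temperature with a 500nM (2x) first reagent, then RGS4 at 900nM (2x) plus Transcreener GDP mix added; fluorescence polarization (620/688 nm) read before and after 90 min at 30 °C.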
pAkt inh: inhibitors of Akt phosphorylation. Neuro2A IGF-stimulated pAkt S473 HTRF, 20 min; hits give low values. actives 0.32% (n = 360,000). AID 651550. activity change, % for hits at 50 µM; in the data active means activity change below about -80%; inconclusive means mostly about -51% to -80%
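Neuro2A cells in DMEM with 0.5% FBS, overnight at 37 deg C, given compound at single 50 µM final, then IGF (6 nM final) for 20 min at 37 deg C. Lysed; phospho-Akt Ser473 by HTRF after 24 h, 665/615 ratio.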
D3 ag: D3 dopamine receptor (human) agonism | P35462 | D3R DiscoveRx beta-arrestin cells, luminescence, 90 min | max activation, % | actives 0.58% (n = 410,000) | AID 652048; in the data active means max activation above about 30%
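Agonist-mode cell screen: cells plated at 1500/well and incubated overnight at 37 °C, then exposed to library compounds for 90 min at 37 °C. Detection reagent was added for 30–60 min at room temperature, and luminescence was read.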
D3 antag: antagonists of human D3 dopamine receptor. P35462. D3R cells, DiscoveRx beta-arrestin luminescence, antagonist mode; hits give low values. max response, negative = inhibition, %. actives 2.5% (n = 360,000); in the data active means max response below about -50%; inconclusive means no clear call, values can overlap the other calls
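Cells expressing the human receptor were seeded at 1500 cells/well, incubated overnight at 37 degrees C in 5% CO2, then exposed to library compounds with dopamine controls for 90 minutes at 37 degrees C before luminescent detection.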
Hits are given with their value; n = inactive; u = inconclusive; x = no result shown; ! = not active in a repeat; [ ] = remark or other dose.

SMILES | LDHA inh | PI4K2A block | RGS4 inhibitor | pAkt inh | D3 ag | D3 antag
O=C(NCCN1CCN(c2ccccc2)CC1)c1ccccc1F | n | n | n | n | n | -55.9
Cc1ccccc1OCCC(=O)Nc1ccc(S(=O)(=O)N2CCCC2)cc1 | n | n | x | n | n | -87
O=C(Nc1ccc(Cl)cc1Cl)C1CCCN(c2ncnc3nc[nH]c23)C1 (configuration not stated) | n | x | x | x | x | x
CCCC(c1nnnn1CC1CCCO1)N1CCN(c2ccccc2)CC1 (configuration not stated) | n | n | n | n | n | n
COCCn1c(C)cc(C2=NNC(=Nc3ccccc3)SC2)c1C | n | -51.6 | u | n | n | -58.2
Cc1ccccc1NC(=O)c1c(-c2ccccc2)noc1C | n | n | n | x | n | u
CCC[N+]1(CC#CC(O)(c2ccccc2)C2CCCCC2)CCCCC1 (configuration not stated) | n | n | n | n | n | -53.7
O=C1c2ccccc2C(=O)C1c1ccc(Br)cc1 | n | n | n | n | 87.8! | n
Cc1sc2ncn(CC(=O)Nc3ccc(F)cc3F)c(=O)c2c1S(=O)(=O)N1CCC(C)CC1 | n | n | n | x | n | x
COc1ccc(CCNC(=O)c2c(O)c3ccccc3n(C)c2=O)cc1 | n | n | n | n | 36.8 | n
Cc1noc(C)c1Cn1c(=O)c2c(ncn2C2CCCC2)n(Cc2ccccc2)c1=O | n | x | x | x | x | x
Cc1ccc(Cl)cc1N1CCN(CC(=O)Nc2ccc(CN3CCCCC3)cc2)CC1 | n | n | n | n | n | -64.9
O=[N+]([O-])c1cnc(Nc2ccccc2)nc1Nc1ccccc1 | n | n | n | n | n | -83
CN(Cc1ccc(-c2ccc(Cl)cc2)o1)C(=O)CSc1nnc(C2CC2)n1Cc1ccco1 | n | x | x | x | x | x
N#C/C(=C/c1ccc(OC(F)F)cc1)C(N)=S | n | x | x | x | x | x
Cc1ccc(S(=O)(=O)Nc2cc(C(N)=O)cc(F)c2C)cc1Cl | n | x | x | x | x | x
Cc1ccc(Nc2nc(-c3ccccc3)c(C(=O)Nc3cccnc3)s2)c(C)c1 | n | x | x | x | x | x
O=C(CCN1CCN(c2ccc(F)cc2)CC1)Nc1ccc(F)cc1 | n | n | n | n | n | -82
C=CCN1C(=O)S/C(=C/c2ccc(Sc3nc4ccccc4[nH]3)o2)C1=O | n | n | n | n | 51 | n
O=C(NCCN1CCCCC1)Nc1ccccc1 | n | n | n | n | n | n
CCS(=O)(=O)N1CCC(NC(=O)c2ccc3ccccc3n2)CC1 | n | x | x | x | x | x
O=C(NCCc1cccc(Cl)c1)NC1CC1 | n | x | x | x | x | x
CCOc1cc(CNCc2ccccn2)ccc1OCC(=O)NC1CCCCC1 | n | n | n | n | n | -88.9
CCCCC1=NN2C(=N)CC(=O)N=C2S1 | n | n | n | n | n | n
Cc1ccc(S(=O)(=O)N2CCCN(C(=O)c3cncn3-c3ccccc3)CC2)cc1 | -37 | x | x | x | x | x
SMILES | LDHA inh | PI4K2A block | RGS4 inhibitor | pAkt inh | D3 ag | D3 antag
NS(=O)(=O)c1ccc(N/N=C/c2ccc(C(=O)O)cc2)c([N+](=O)[O-])c1 | n | n | n | n | n | -51
On1cnnc1-c1ccccc1 | n | n | n | -91% | n | n
Fc1ccc(CN2CCCCCCC2)c(F)c1 | n | n | n | n | n | -52.9
CC(C)(C)c1cnnn1-c1ccc(/C=N/Nc2ccc([N+](=O)[O-])cc2)cc1 | n | n | n[11.4 µM] | n | n | -57
O=S(=O)(Nc1ccc(-n2cccc2)cc1)c1ccc(Cl)c(Cl)c1 | n | n | n | n | n | n
COc1cccc(NC(=O)Cc2c(C)c3ccc(OC)cc3oc2=O)c1 | n | x | x | x | x | x
CC(C)CNc1oc(-c2ccccc2F)nc1C#N | -36.4 | x | x | x | x | x
CC(NS(=O)(=O)Cc1ccc(F)cc1)c1ccccn1 (configuration not stated) | n | x | x | x | x | x
